This is part of a sample that, as a whole, favours compounds with a hit. Of some 79,000 tested, about 15% had one in any assay. No stated cut-off is given here; in the data, active means growth inhibition above about 70%; inactive means the rest. *1 amine or outer side, *2 acyl side, *3 side chain or, on linkers, in order; H or OH if unused. Where a SMILES comes first, the peptide text is derived from it. The star is where a group is joined. γGlu = O=C(O)[CH](CCC(=O)[*:2])N[*:1]; NHOH = ON*
Columns and labels:
[1] = NCI Yeast Anticancer Drug Screen. Data for the rad50 strain (AID 155);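 further: 0% = growth of vehicle-only cultures of the same strain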; conditions: S. cerevisiae rad50 strain growth inhibition; at 50.0 µM; stronger effect = higher value
How it was run: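 DNA repair mutant yeast, compound exposure, growth read-out; inhibition is taken relative to vehicle.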

[2] = NCI Yeast Anticancer Drug Screen. Data for the mec2-1 strain (AID 157); conditions: S. cerevisiae mec2-1 strain, at 50.0 µM, stronger effect = higher value
How it was run: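 Yeast mec2-1 mutant treated with compound. Readout: growth inhibition vs vehicle controls.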

[3] = NCI Yeast Anticancer Drug Screen. Data for the sgs1 mgt1 strain (AID 161);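 further: 0% = growth of cultures given vehicle only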; conditions: S. cerevisiae sgs1 mgt1 strain, at 50.0 µM, stronger effect = higher value
How it was run: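 Genetically altered yeast, compound exposure, growth inhibition relative to vehicle.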

[4] = NCI Yeast Anticancer Drug Screen. Data for the cln2 rad14 strain (AID 165);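 further: 0% = growth equal to vehicle treated cultures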; conditions: S. cerevisiae cln2 rad14 strain, at 50.0 µM, stronger effect = higher value
How it was run: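 cln2 rad14 yeast strain; compound exposure; growth inhibition read vs vehicle controls.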

[5] = NCI Yeast Anticancer Drug Screen. Data for the bub3 strain (AID 167); conditions: S. cerevisiae bub3 mutant strain, at 50.0 µM, stronger effect = higher value
How it was run: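 In this screen, a yeast mutant lacking normal mitotic checkpoint function is challenged with compound. Relative growth versus vehicle gives the inhibition value.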

[6] = NCI Yeast Anticancer Drug Screen. Data for the mlh1 rad18 strain (AID 175); conditions: S. cerevisiae mlh1 rad18 strain growth inhibition; at 50.0 µM; stronger effect = higher value
How it was run: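 Yeast w/ defined DNA-repair lesions; compound exposure; growth vs vehicle controls → % inhibition.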

Measured: growth inhibition

COc1ccc(-c2cc3cc(CCCOC4OC(COC5OCC(O)C(O)C5O)C(O)C(O)C4O)cc(OC)c3o2)cc1OC (stereo not given)
inactive: [1] 31% | [2] 17.4% | [3] 34.6% | [4] 23.8% | [5] 8.8% | [6] 23.4%

C=Cc1c2[n-]c(c1C)/C=c1\[n-]/c(c(C)c1C=C)=C\c1[n-]c(c(CCC(=O)O)c1C)/C=c1\[n-]/c(c(C)c1CCC(=O)O)=C\2.[Co]
inactive: [1] 14.8% | [2] 54.9% | [3] 53.6% | [4] -2.05% | [5] 19.2% | [6] 59.9%

Cc1cc2c(c(N)c1C)C(=O)c1ccccc1C2=O
inactive: [1] 18.4% | [2] 11.4% | [3] 31.7% | [4] 10.9% | [5] 26.2% | [6] 6.7%

O=C(CCSCCC(=O)N/N=C/c1ccccc1F)N/N=C\c1ccccc1F
inactive: [1] 22.6% | [2] 10.7% | [3] 38.1% | [4] 27.4% | [5] 24.4% | [6] 21.8%

NC(CCC(=O)NC(CCC(=O)NO)C(=O)NCC(=O)O)C(=O)O (stereo not given) (γGlu-Glu(NHOH)-Gly-OH; configuration not given here)
inactive: [1] -29.5% | [2] -3.2% | [3] -11.6% | [4] 2.05% | [5] -4.85% | [6] -42.5%

CC1C=CC(C)c2c(-c3ccccc3)oc(-c3ccccc3)c21 (stereo not given)
inactive: [1] 17% | [2] 8.6% | [3] -1.5% | [4] -2.6% | [5] -0.4% | [6] 9.7%

C=CCCCCCCCCC(=O)NCc1nc2ccccc2[nH]1
inactive: [1] 20.6% | [2] 21.6% | [3] 25.9% | [4] 1.15% | [5] 5.9% | [6] 69.1%

O=C(C(=O)c1ccco1)c1ccco1
inactive: [1] 64.1% | [2] -0.45% | [3] 34.1% | [4] -24.6% | [5] 21.1% | [6] 35%

N#Cc1cc(-c2ccccc2)c[nH]c1=O
inactive: [1] -8.55% | [2] -1.45% | [3] -4.6% | [4] -36.9% | [5] -1.25% | [6] -1.55%

Cc1cccc(C)c1Nc1ncnc2c1cnn2C
inactive: [1] -11.6% | [2] -12.5% | [3] -1.2% | [4] -6.55% | [5] 9.95% | [6] -13.9%

Cc1nc2c(N3CCOCC3)ncnc2o1
inactive: [1] 5.15% | [2] -1.05% | [3] -5.5% | [4] -27.4% | [5] -15.3% | [6] 7.75%

COc1ccc(OC)c(NC(=O)OCc2ccc3c(c2)OCO3)c1
inactive: [1] 1.25% | [2] -14% | [3] 5.45% | [4] 10.2% | [5] 26.9% | [6] -4.7%

CN(C)CCO[Si](C)(c1ccccc1)c1ccc(F)cc1 (stereo not given)
inactive: [1] 16.6% | [2] -7.95% | [3] 20.6% | [4] -10.1% | [5] 11.8% | [6] 3.95%

ClCc1nnc(-c2ccccc2)o1
inactive: [1] 14.8% | [2] -2.9% | [3] -16.2% | [4] -43% | [5] -16.2% | [6] -4.75%

C/C(N=NC(=S)N1CCCC1)=C1\C=CC=CN1O
inactive: [1] 5.45% | [2] -8.35% | [3] 15.4% | [4] -5.6% | [5] 7.95% | [6] 22.9%

CC1(C)OC2C(CNS(C)(=O)=O)OC(n3cnc4c(N)ncnc43)C2O1 (stereo not given)
inactive: [1] -3.05% | [2] -4.55% | [3] -12.1% | [4] -4.75% | [5] 7.45% | [6] -13.2%

S=C(Nc1ccccc1)Nc1nc(-c2ccccc2)c(N=Nc2ccc(Cl)cc2)s1
inactive: [1] 42.5% | [2] 2.6% | [3] 22.2% | [4] 18.6% | [5] -0.85% | [6] 9.45%

CC(=O)c1ccc(OCc2ccccc2)cc1OCc1ccccc1
inactive: [1] 7% | [2] 4.5% | [3] -9.8% | [4] 11.7% | [5] 4.8% | [6] -18.6%

Cn1c(=O)c2[nH]c(C3CC(=O)CC(c4nc5c([nH]4)c(=O)n(C)c(=O)n5C)N3)nc2n(C)c1=O (stereo not given)
inactive: [1] -1.75% | [2] 5.1% | [3] -14.4% | [4] 1.8% | [5] -27.4% | [6] 7.15%

CC(C)CSc1nc(N)nc2c1ncn2CC(C)C
inactive: [1] -8.65% | [2] -6.4% | [3] 32.7% | [4] -21.7% | [5] 29.4% | [6] 18.9%

Reference: PubChem BioAssay (NCI)
